Results: PubChem BioAssay AID1159580 (chemical genetic matrix, 2015)
The whole screen tested about 5,500 compounds, of which about 2,000 (36%) were called active. Not shown: some 18% with an inconclusive outcome. Some of the results follow. Unmarked numbers belong to inactive results. Rule as the data show it: active = normalized growth mostly below about 0.91 (no sharp cut-off); inconclusive = no clear call, values can overlap the other calls; inactive = mostly above about 0.92.

Test: chemical genetic growth profiling, strain panel (AID 1159580);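 also: tested at 20 µM; growth read once vehicle control cultures reached saturation at 30 °C; 1 = growth at the plate median or of vehicle wells; lower values mean less growth of the strain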
Conditions: growth OD
[1] = S. cerevisiae deletion strains, locus YDR150W, strain NUM1, stronger effect = lower value
[2] = S. cerevisiae deletion strains, locus YGR078C, strain PAC10, stronger effect = lower value
[3] = S. cerevisiae deletion strains, locus YGR229C, strain SMI1, stronger effect = lower value
[4] = S. cerevisiae deletion strains, locus YJR075W, strain HOC1, stronger effect = lower value
[5] = S. cerevisiae deletion strains, locus YMR263W, strain SAP30, stronger effect = lower value
[6] = S. cerevisiae deletion strains, locus YMR307W, strain GAS1, stronger effect = lower value
[7] = S. cerevisiae deletion strains, locus YNL128W, strain TEP1, stronger effect = lower value
[8] = S. cerevisiae deletion strains, locus YNL322C, strain KRE1, stronger effect = lower value
[9] = S. cerevisiae deletion strains, locus YPL055C, strain LGE1, stronger effect = lower value
[10] = S. cerevisiae deletion strains, locus YPL241C, strain CIN2, stronger effect = lower value
[11] = S. cerevisiae deletion strains, locus YAL040C, strain CLN3, stronger effect = lower value
[12] = S. cerevisiae deletion strains, locus YCL061C, strain MRC1 (second series), stronger effect = lower value
[13] = S. cerevisiae deletion strains, locus YDR363W, strain ESC2, stronger effect = lower value
[14] = S. cerevisiae deletion strains, locus YER002W, strain NOP16, stronger effect = lower value
[15] = S. cerevisiae deletion strains, locus YNL175C, strain NOP13, stronger effect = lower value
[16] = S. cerevisiae deletion strains, locus YNL197C, strain WHI3, stronger effect = lower value
[17] = S. cerevisiae deletion strains, locus YNL224C, strain SQS1, stronger effect = lower value
[18] = S. cerevisiae deletion strains, locus YOR083W, strain WHI5 (second series), stronger effect = lower value

CC(=O)OC1CN2CCC1CC2 (stereo not drawn)
normalized growth (S. cerevisiae deletion strains, locus YAL013W, strain DEP1, stronger effect = lower value): 0.997
normalized growth (S. cerevisiae deletion strains, locus YBR021W, strain FUR4, stronger effect = lower value): 1.01
normalized growth (S. cerevisiae deletion strains, locus YBR229C, strain ROT2, stronger effect = lower value): 0.973
normalized growth (S. cerevisiae deletion strains, locus YCL029C, strain bik1, stronger effect = lower value): 0.983
normalized growth (S. cerevisiae deletion strains, locus YDL035C, strain GPR1, stronger effect = lower value): 1.02
normalized growth (S. cerevisiae deletion strains, locus YDL074C, strain BRE1, stronger effect = lower value): 1.03
normalized growth (S. cerevisiae deletion strains, locus YDL101C, strain DUN1, stronger effect = lower value): 0.989
normalized growth (S. cerevisiae deletion strains, locus YDL134C, strain PPH21, stronger effect = lower value): 0.988
normalized growth (S. cerevisiae deletion strains, locus YDL185W, strain tfp1, stronger effect = lower value): 0.965
normalized growth (S. cerevisiae deletion strains, locus YDL192W, strain arf1, stronger effect = lower value): 0.985
normalized growth (S. cerevisiae deletion strains, locus YDR101C, strain arx1, stronger effect = lower value): 0.987
normalized growth [1]: 0.982
normalized growth (S. cerevisiae deletion strains, locus YDR162C, strain NBP2, stronger effect = lower value): 0.991
normalized growth (S. cerevisiae deletion strains, locus YDR318W, strain mcm21, stronger effect = lower value): 1
normalized growth (S. cerevisiae deletion strains, locus YDR388W, stronger effect = lower value): 0.991
normalized growth (S. cerevisiae deletion strains, locus YDR502C, strain sam2, stronger effect = lower value): 0.993
normalized growth (S. cerevisiae deletion strains, locus YEL061C, strain CIN8, stronger effect = lower value): 0.995
normalized growth (S. cerevisiae deletion strains, locus YER110C, stronger effect = lower value): 0.959
normalized growth (S. cerevisiae deletion strains, locus YER155C, strain BEM2, stronger effect = lower value): 1
normalized growth (S. cerevisiae deletion strains, locus YER167W, strain BCK2, stronger effect = lower value): 1
normalized growth (S. cerevisiae deletion strains, locus YGL078C, strain dbp3, stronger effect = lower value): 0.993
normalized growth (S. cerevisiae deletion strains, locus YGL086W, strain mad1, stronger effect = lower value): 0.994
normalized growth (S. cerevisiae deletion strains, locus YGL248W, strain PDE1, stronger effect = lower value): 1.01
normalized growth [2]: 1.01
normalized growth (S. cerevisiae deletion strains, locus YGR135W, strain pre9, stronger effect = lower value): 0.995
normalized growth [3]: 1.01
normalized growth (S. cerevisiae deletion strains, locus YGR252W, strain gcn5, stronger effect = lower value): 1.07
normalized growth (S. cerevisiae deletion strains, locus YHR030C, strain SLT2, stronger effect = lower value): 1
normalized growth (S. cerevisiae deletion strains, locus YHR079C, strain IRE1 (second series), stronger effect = lower value): 0.982
normalized growth (S. cerevisiae deletion strains, locus YHR094C, strain hxt1, stronger effect = lower value): 0.985
normalized growth (S. cerevisiae deletion strains, locus YHR129C, strain ARP1, stronger effect = lower value): 1
normalized growth (S. cerevisiae deletion strains, locus YHR200W, strain rpn10, stronger effect = lower value): 0.985
normalized growth (S. cerevisiae deletion strains, locus YIL066C, strain RNR3, stronger effect = lower value): 0.993
normalized growth (S. cerevisiae deletion strains, locus YIL073C, strain SPO22, stronger effect = lower value): 0.97
normalized growth (S. cerevisiae deletion strains, locus YIL125W, strain kgd1, stronger effect = lower value): 0.982
normalized growth (S. cerevisiae deletion strains, locus YIR030C, strain dcg1, stronger effect = lower value): 0.971
normalized growth (S. cerevisiae deletion strains, locus YJL095W, strain BCK1, stronger effect = lower value): 1.04
normalized growth (S. cerevisiae deletion strains, locus YJL134W, strain LCB3, stronger effect = lower value): 0.987
normalized growth (S. cerevisiae deletion strains, locus YJL168C, strain set2, stronger effect = lower value): 0.994
normalized growth (S. cerevisiae deletion strains, locus YJL187C, strain SWE1 (second series), stronger effect = lower value): 1.01
normalized growth (S. cerevisiae deletion strains, locus YJR043C, strain POL32, stronger effect = lower value): 1.01
normalized growth [4]: 1.02
normalized growth (S. cerevisiae deletion strains, locus YKL009W, strain mrt4, stronger effect = lower value): 0.963
normalized growth (S. cerevisiae deletion strains, locus YKL068W, stronger effect = lower value): 0.982
normalized growth (S. cerevisiae deletion strains, locus YKL085W, strain MDH1 (second series), stronger effect = lower value): 0.992
normalized growth (S. cerevisiae deletion strains, locus YKL085W, strain MDH1, stronger effect = lower value): 0.992
normalized growth (S. cerevisiae deletion strains, locus YKL190W, strain CNB1, stronger effect = lower value): 0.997
normalized growth (S. cerevisiae deletion strains, locus YKR001C, strain vps1, stronger effect = lower value): 0.981
normalized growth (S. cerevisiae deletion strains, locus YLR039C, strain RIC1, stronger effect = lower value): 1
normalized growth (S. cerevisiae deletion strains, locus YLR058C, strain SHM2, stronger effect = lower value): 0.986
normalized growth (S. cerevisiae deletion strains, locus YLR102C, strain apc9, stronger effect = lower value): 0.982
normalized growth (S. cerevisiae deletion strains, locus YLR262C, strain YPT6, stronger effect = lower value): 0.997
normalized growth (S. cerevisiae deletion strains, locus YLR268W, strain sec22, stronger effect = lower value): 1.09
normalized growth (S. cerevisiae deletion strains, locus YLR330W, strain CHS5, stronger effect = lower value): 0.991
normalized growth (S. cerevisiae deletion strains, locus YLR342W, strain FKS1 (second series), stronger effect = lower value): 1.02
normalized growth (S. cerevisiae deletion strains, locus YLR371W, strain rom2, stronger effect = lower value): 0.929
normalized growth (S. cerevisiae deletion strains, locus YLR418C, strain cdc73, stronger effect = lower value): 1.05
normalized growth (S. cerevisiae deletion strains, locus YML016C, strain PPZ1, stronger effect = lower value): 0.981
normalized growth (S. cerevisiae deletion strains, locus YML032C, strain rad52, stronger effect = lower value): 1.01
normalized growth (S. cerevisiae deletion strains, locus YML124C, strain tub3, stronger effect = lower value): 0.976
normalized growth (S. cerevisiae deletion strains, locus YMR078C, strain ctf18, stronger effect = lower value): 0.972
normalized growth (S. cerevisiae deletion strains, locus YMR223W, strain ubp8, stronger effect = lower value): 0.995
normalized growth [5]: 1.01
normalized growth [6]: 1.1
normalized growth (S. cerevisiae deletion strains, locus YNL067W, strain RPL9B, stronger effect = lower value): 1.04
normalized growth [7]: 0.997
normalized growth (S. cerevisiae deletion strains, locus YNL153C, strain GIM3, stronger effect = lower value): 1.01
normalized growth (S. cerevisiae deletion strains, locus YNL233W, strain BNI4, stronger effect = lower value): 1.04
normalized growth (S. cerevisiae deletion strains, locus YNL250W, strain rad50, stronger effect = lower value): 0.98
normalized growth (S. cerevisiae deletion strains, locus YNL271C, strain bni1, stronger effect = lower value): 0.987
normalized growth (S. cerevisiae deletion strains, locus YNL298W, strain CLA4, stronger effect = lower value): 0.962
normalized growth (S. cerevisiae deletion strains, locus YNL307C, strain MCK1, stronger effect = lower value): 0.988
normalized growth [8]: 0.995
normalized growth (S. cerevisiae deletion strains, locus YNR052C, strain pop2, stronger effect = lower value): 0.989
normalized growth (S. cerevisiae deletion strains, locus YOL006C, strain TOP1, stronger effect = lower value): 1.04
normalized growth (S. cerevisiae deletion strains, locus YOL012C, strain htz1): 1.28
normalized growth (S. cerevisiae deletion strains, locus YOL147C, strain pex11, stronger effect = lower value): 0.989
normalized growth (S. cerevisiae deletion strains, locus YOR061W, strain CKA2, stronger effect = lower value): 0.975
normalized growth (S. cerevisiae deletion strains, locus YOR136W, strain idh2, stronger effect = lower value): 0.988
normalized growth (S. cerevisiae deletion strains, locus YOR144C, strain elg1, stronger effect = lower value): 0.968
normalized growth (S. cerevisiae deletion strains, locus YOR184W, strain ser1, stronger effect = lower value): 0.98
normalized growth (S. cerevisiae deletion strains, locus YOR316C, strain cot1, stronger effect = lower value): 0.978
normalized growth [9]: 1.02
normalized growth [10]: 0.999
normalized growth (S. cerevisiae deletion strains, locus YPR119W, strain clb2, stronger effect = lower value): 0.987
normalized growth (S. cerevisiae deletion strains, locus YPR141C, strain kar3, stronger effect = lower value): 0.963
normalized growth (S. cerevisiae deletion strains, locus YPR163C, strain tif3, stronger effect = lower value): 0.986
normalized growth (S. cerevisiae deletion strains, locus YPR167C, strain met16, stronger effect = lower value): 0.984
normalized growth (S. cerevisiae deletion strains, strain wtn01, stronger effect = lower value): 1.01
normalized growth (S. cerevisiae strains, strain wild type, stronger effect = lower value): 1.01

Cc1ccc(S(=O)(=O)N[C@@H](Cc2ccccc2)C(=O)CCl)cc1
normalized growth [11]: 0.932
normalized growth [12]: 0.987
normalized growth [1]: 0.998
normalized growth [13]: 1
normalized growth [14]: 0.904 (active)
normalized growth [4]: 0.959
normalized growth [5]: 0.993
normalized growth [6]: 0.896 (active)
normalized growth [7]: 0.955
normalized growth [15]: 0.902 (active)
normalized growth [16]: 0.892 (active)
normalized growth [17]: 0.954
normalized growth [8]: 1.01
normalized growth [18]: 0.957
normalized growth [9]: 0.983

O=C(NC(Cc1ccccc1)C(=O)CCl)OCc1ccccc1 (stereo not drawn)
normalized growth [11]: 1.03
normalized growth [12]: 0.979
normalized growth [13]: 1.02
normalized growth [14]: 0.549 (active)
normalized growth [2]: 0.98
normalized growth [3]: 0.28 (active)
normalized growth [4]: 0.913
normalized growth [15]: 0.707 (active)
normalized growth [16]: 0.874 (active)
normalized growth [17]: 0.784 (active)
normalized growth [8]: 0.999
normalized growth [18]: 0.687 (active)
normalized growth [10]: 0.992
